Test results taken from the antibiotic and cytotoxicity screens of Wong et al. (2023).
The whole screen tested about 39,000 compounds, of which about 3,300 (8.5%) were called active. The full list was thinned out, with actives kept by preference.

Each compound was assayed on HepG2 (assay: cytotoxicity call (relative viability < 0.9)). Settings: 10 µM.

Question: How did the cytotoxicity call turn out when `C=CCC[C@@H](Cc1ccc(F)cc1)C(=O)OC[C@@H](Cc1c[nH]c2ccccc12)NC(=O)[C@@H](CC=C)CC(=O)N[C@@H](CO)Cc1ccccc1` was run?
Answer: inactive

Question: `C[C@H](CO)N1C[C@H](C)[C@@H](CN(C)C(=O)CN(C)C)Oc2cc(C#C[C@@H](C)O)ccc2S1(=O)=O` was tested. Which cytotoxicity call did it give?
Answer: inactive

Question: `CC(Cc1ccc(O)c(O)c1)(NN)C(=O)O` (stereo not given) was tested. Which cytotoxicity call did it give?
Answer: active

Question: `O=C(C[C@@H]1C[C@H]2c3cc(NS(=O)(=O)c4ccc(F)cc4)ccc3O[C@H]2[C@H](CO)O1)NCc1ccccc1F` was tested. Which cytotoxicity call did it give?
Answer: inactive

Question: `Cc1noc(C)c1NC(=O)N(C)C[C@@H]1Oc2c(NC(=O)Nc3ccc(C(F)(F)F)cc3)cccc2C(=O)N([C@@H](C)CO)C[C@H]1C` was tested. Which cytotoxicity call did it give?
Answer: inactive

Question: How did the cytotoxicity call turn out when `O=c1[nH]nc2ccccn12` was run?
Answer: inactive

Question: With `CCC(=O)OCC(=O)C1(OC(=O)CC)C(C)CC2C3CCC4=CC(=O)C=CC4(C)C3(F)C(O)CC21C` (stereo not given) as the compound, how does the cytotoxicity call read?
Answer: inactive

Question: How did the cytotoxicity call turn out when `Cc1ccc(S[C@]2(C(=O)NC(C)C)CC(=O)N(Cc3ccccc3Cl)[C@@H]2c2ccc(CO)cc2I)cc1` was run?
Answer: inactive

Question: For `COc1ccc(NC(=O)N(C)C[C@@H]2Oc3ccc(NS(C)(=O)=O)cc3C(=O)N([C@H](C)CO)C[C@@H]2C)cc1`, which cytotoxicity call is on record?
Answer: inactive

Question: With `CC(C)C[C@@H]1NC(=O)[C@H]2C[C@@H](C(=O)NCCCC[N+](C)(C)C)[C@@H](c3cccc(OCCO)c3)N2C1=O` as the compound, how does the cytotoxicity call read?
Answer: inactive

Question: `C[C@H](NC(=O)N(C)C[C@H]1OCc2ccccc2-c2ccccc2C(=O)N([C@H](C)CO)C[C@@H]1C)c1ccccc1` was tested. Which cytotoxicity call did it give?
Answer: inactive

Question: How did the cytotoxicity call turn out when `C[C@@H]1CN([C@@H](C)CO)C(=O)c2cc(NC(=O)Nc3ccccc3)ccc2O[C@@H]1CN(C)Cc1ccc(-c2ccccc2)cc1` was run?
Answer: active

Question: `C[C@@H]1CN([C@@H](C)CO)C(=O)Cc2cc(NC(=O)Nc3ccccc3)ccc2O[C@@H]1CN(C)Cc1ccc(Oc2ccccc2)cc1` was tested. Which cytotoxicity call did it give?
Answer: active

Question: With `C[C@H](CO)N1C[C@H](C)[C@@H](CN(C)Cc2ccncc2)Oc2cc(C#CC(C)(C)O)ccc2S1(=O)=O` as the compound, how does the cytotoxicity call read?
Answer: inactive

Question: Which cytotoxicity call does the source give for `C[C@H](CO)N1C[C@H](C)[C@@H](CN(C)S(=O)(=O)c2ccc(Cl)cc2)OCCCC[C@H](C)Oc2ccc(NC(=O)Nc3ccc4c(c3)OCO4)cc2C1=O` here?
Answer: inactive

Question: With `O=C(C[C@H]1C[C@H]2c3cc(NC(=O)c4ccc5c(c4)OCO5)ccc3O[C@H]2[C@@H](CO)O1)NCc1cccnc1` as the compound, how does the cytotoxicity call read?
Answer: inactive

Question: `Nc1c2ccccc2nc2ccccc12` was tested. Which cytotoxicity call did it give?
Answer: active

Question: `COc1ccc(S(=O)(=O)N[C@@H](CNc2nc(C)nc(N3CCC(c4ccc5c(n4)NCCC5)CC3)c2C)C(=O)O)cc1` was tested. Which cytotoxicity call did it give?
Answer: active

Question: For `C[C@H]1CCCCO[C@@H](CN(C)C(=O)c2ccccc2)[C@@H](C)CN([C@@H](C)CO)C(=O)c2cc(NC(=O)C3CCCCC3)ccc2O1`, which cytotoxicity call is on record?
Answer: inactive

Question: With `Cn1c(=O)c2c(nc3n2CC=NN3)n(C)c1=O` as the compound, how does the cytotoxicity call read?
Answer: inactive

Question: With `Cc1cnc(CNC(=O)[C@H]2C[C@H]3[C@@H](CCN3S(C)(=O)=O)O2)cn1` as the compound, how does the cytotoxicity call read?
Answer: inactive

Question: For `CCS(=O)(=O)NCC[C@H]1CC[C@H](NC(=O)C2CC2)[C@H](CO)O1`, which cytotoxicity call is on record?
Answer: inactive

Question: For `C[C@@H]1CN([C@@H](C)CO)C(=O)c2cccc(NC(=O)c3ccc(-c4nccs4)cc3)c2O[C@@H]1CN(C)S(=O)(=O)c1ccc(Cl)cc1`, which cytotoxicity call is on record?
Answer: inactive

Question: Which cytotoxicity call does the source give for `COc1cccc(NC(=O)N(C)C[C@H]2Oc3cc(C#Cc4ccncc4)ccc3S(=O)(=O)N([C@H](C)CO)C[C@H]2C)c1` here?
Answer: active

Question: For `C[C@@H]1CCCCO[C@H](CN(C)CC2CCCCC2)[C@@H](C)CN([C@H](C)CO)C(=O)c2cc(NC(=O)Nc3ccccc3)ccc2O1`, which cytotoxicity call is on record?
Answer: inactive

Question: For `O=C1CN(c2ccccc2)C=NN1`, which cytotoxicity call is on record?
Answer: inactive

Question: Which cytotoxicity call does the source give for `COc1ccc(S(=O)(=O)Nc2cccc3c2O[C@H](CN(C)S(=O)(=O)c2ccc(C)cc2)[C@H](C)CN([C@@H](C)CO)C3=O)cc1` here?
Answer: inactive

Question: How did the cytotoxicity call turn out when `CC(C)N1C(=O)C[C@@](C(=O)NCCN2CCOCC2)(c2ccc([N+](=O)[O-])cc2)[C@H]1c1ccc(CO)cc1` was run?
Answer: inactive

Question: How did the cytotoxicity call turn out when `C[C@H]1CCCCO[C@H](CN(C)C(=O)CCC(F)(F)F)[C@@H](C)CN([C@@H](C)CO)C(=O)c2cc(NS(=O)(=O)c3ccc(F)cc3)ccc2O1` was run?
Answer: inactive

Question: How did the cytotoxicity call turn out when `COc1ccc(CN(C)C[C@@H]2OCCCC[C@H](C)Oc3ccc(NS(=O)(=O)c4ccc(F)cc4)cc3C(=O)N([C@H](C)CO)C[C@@H]2C)cc1` was run?
Answer: active

Question: How did the cytotoxicity call turn out when `C[C@H](CO)N1C[C@H](C)[C@@H](CN(C)C(=O)c2ccc3c(c2)OCO3)Oc2cc(C#Cc3ccccc3F)ccc2S1(=O)=O` was run?
Answer: inactive

Question: With `C[C@H](CO)N1C[C@H](C)[C@H](CN(C)C(=O)Nc2ccc3c(c2)OCO3)Oc2ccc(NC(=O)Nc3ccc(C(F)(F)F)cc3)cc2CC1=O` as the compound, how does the cytotoxicity call read?
Answer: inactive

Question: Which cytotoxicity call does the source give for `C[C@@H]1CCCCO[C@@H](CN(C)C(=O)C2CCCCC2)[C@@H](C)CN([C@@H](C)CO)C(=O)c2cc(NC(=O)Nc3ccccc3)ccc2O1` here?
Answer: active

Question: Which cytotoxicity call does the source give for `COc1ccc(NC(=O)N(C)C[C@@H]2OCCCC[C@H](C)Oc3ccc(NS(=O)(=O)c4ccc(Cl)cc4)cc3C(=O)N([C@H](C)CO)C[C@@H]2C)cc1` here?
Answer: inactive

Question: Which cytotoxicity call does the source give for `Cn1cnc(CCNC(=O)C[C@H]2CC[C@H]3[C@@H](COC[C@@H](O)CN3C(=O)Nc3ccc(C(F)(F)F)cc3)O2)c1` here?
Answer: inactive

Question: `C[C@@H]1CCCCO[C@@H](CN(C)C(=O)Nc2ccc(C(F)(F)F)cc2)[C@H](C)CN([C@H](C)CO)C(=O)c2cc(NS(=O)(=O)c3ccccc3)ccc2O1` was tested. Which cytotoxicity call did it give?
Answer: active

Question: Which cytotoxicity call does the source give for `COc1ccc(S(=O)(=O)Nc2ccc3c(c2)C(=O)N([C@H](C)CO)C[C@@H](C)[C@@H](CN(C)Cc2ccc(Cl)c(Cl)c2)OCCCC[C@H](C)O3)cc1` here?
Answer: inactive

Question: For `COC(=O)[C@@H](Cc1ccccc1)N[C@H](/C=C/C1CC1)[C@@H](O)CCn1cc(-c2cccc(/C=C/C(=O)NO)c2)nn1`, which cytotoxicity call is on record?
Answer: inactive

Question: How did the cytotoxicity call turn out when `Cc1noc(C)c1NC(=O)Nc1ccc2c(c1)C(=O)N([C@H](C)CO)C[C@H](C)[C@H](CN(C)S(=O)(=O)c1ccccc1)O2` was run?
Answer: inactive

Question: How did the cytotoxicity call turn out when `C[C@H](CO)N1C[C@H](C)[C@@H](CN(C)CC2CCOCC2)Oc2cc(-c3cccnc3)ccc2S1(=O)=O` was run?
Answer: inactive
